Consider 91 compounds from PubChem BioAssay AID588814 (The Scripps Research Institute Molecular Screening Center, 2011).

Where “and” joins values, the source holds several entries; their conditions need not be identical. Equal entries are not always repeated. In all, about 360,000 compounds went through this assay and about 1,200 (0.33%) were called active.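 The calls were made as follows: active = activation above the run's mean compound activation plus 3 SD (cut at about 16% in these data); inactive = the rest.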 The entries come from a sample that favours actives as a whole.

Muscarinic acetylcholine receptor M1 (Homo sapiens), sequence (P11229 whole entry, looked up): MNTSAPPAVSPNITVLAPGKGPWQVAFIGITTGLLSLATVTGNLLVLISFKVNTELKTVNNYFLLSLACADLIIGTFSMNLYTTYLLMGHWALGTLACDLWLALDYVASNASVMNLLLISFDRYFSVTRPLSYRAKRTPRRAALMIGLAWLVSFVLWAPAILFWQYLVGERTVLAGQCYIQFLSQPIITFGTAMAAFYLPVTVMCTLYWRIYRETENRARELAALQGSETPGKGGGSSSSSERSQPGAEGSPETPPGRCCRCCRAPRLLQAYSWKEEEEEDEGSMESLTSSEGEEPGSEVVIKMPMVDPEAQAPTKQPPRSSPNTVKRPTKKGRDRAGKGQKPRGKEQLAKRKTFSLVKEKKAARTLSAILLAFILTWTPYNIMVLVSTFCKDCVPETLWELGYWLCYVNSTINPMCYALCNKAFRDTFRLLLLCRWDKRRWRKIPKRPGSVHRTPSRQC

The test concerns the target Muscarinic acetylcholine receptor M1 (Homo sapiens) (UniProt P11229). As to the kind of experiment: CHRM1 activation via calcium signal – Fluo-8 calcium fluorescence, CHO-K1 cells, HTS, primary screen (AID 588814).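 Also: peak over basal fluorescence ratio within a 140 s kinetic read after compound addition.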 Conditions: CHO-K1 hM1, Fluo-8 calcium fluorescence, agonist mode; at 3 µM; stronger effect = higher value; 0% DMSO, 100% acetylcholine EC100.
Turning to `COc1ccc(N2C(=O)CCC(C(=O)Nc3ccccn3)C2c2ccc(OC)c(OC)c2)cc1` (stereo unspecified), the activation was 5.33% (inactive).

On to `CCOC(=O)C1CCCN(C(=O)c2cccc3ccccc23)CC1` (stereo unspecified), for which the activation is -0.09% (inactive).

Turning to `COc1cc(OC)cc(C(=O)N[C@H](C(=O)OCC(=O)NC(C)c2ccccc2)C(C)C)c1` (stereo partly specified), the activation is 18.7% (active).

Turning to `Cc1ccc(C2(C)NC(=O)N(CC(=O)Nc3ccccc3C(=O)N3CCCCC3)C2=O)cc1` (stereo unspecified), the activation was 0.58% (inactive).

For `CC(=O)Nc1cccc(C(=O)OCC(=O)c2ccc3c(c2)OCO3)c1`, the activation was 6.09% (inactive).

With `CC(C)C[C@H]1CN=C(Nc2ccccc2)N1CC1CCCCC1`, the activation was -8.04% (inactive).

`O=C(Cn1cnc2ccccc2c1=O)NCC1COc2ccccc2O1` (stereo unspecified): the activation was -0.06% (inactive).

In the case of `CC1Cc2ccccc2N1CC(=O)Nc1ccc2c(c1)OC(F)(F)O2` (stereo unspecified), the activation is -7.22% (inactive).

Regarding `COc1ccc(CCCc2nnc(SCc3nc4ccccc4c(=O)[nH]3)n2C)cc1`, the activation was -15.5% (inactive).

`Nc1nc(SCC(=O)NNc2c(Cl)cc(Cl)cc2Cl)n[nH]1`: the activation is -4.83% (inactive).

Turning to `O=C(N/N=C/c1ccsc1)c1cc(O)cc(O)c1`, the activation is -1.35% (inactive).

As to `Cc1cc(C)c(/C=C2\C(=O)Nc3ccccc32)[nH]1`, the activation is 26.4% (active).

On to `O=C(Cn1ncc2c3ccccc3n(Cc3ccccc3)c2c1=O)NCc1ccccn1`, for which the activation is -0.49% (inactive).

Turning to `CCOc1ccc(S(=O)(=O)Nc2ccc(C(=O)NCCCN3CCCC3=O)cc2)cc1`, the activation was -1.87% (inactive).

Turning to `COc1cccc(CNC(=O)c2nnn(CC(=O)Nc3cc(Cl)ccc3C)c2N)c1`, the activation was 2.49% (inactive).

For `O=C1NCCn2nc3ccccc3c21`, the activation is -2.22% (inactive).

Take `Cc1cc(Br)cn2c(Cc3ccsc3)c(-c3ccc(C#N)cc3)nc12`: the activation was -1.39% (inactive).

Regarding `CC1CCC2(CC1)NC(=O)N(CC(=O)c1ccc3c(c1)OCO3)C2=O` (stereo unspecified), the activation is -2.81% (inactive).

As for `CCN(CC)c1ccc(/C=N/NC(=O)CNC(=O)c2cccs2)cc1`, the activation is -4.5% (inactive).

Turning to `Cc1noc(C)c1C(=O)NCC1COc2ccccc2O1` (stereo unspecified), the activation was -2.12% (inactive).

Take `COc1ccc(C)cc1-n1nnnc1SCc1nc2ccccc2c(=O)[nH]1`: the activation is 16.2% (active).

Consider `CCCNC(=O)C1CC(=O)N(c2ccc(OCc3ccccc3)cc2)C1` (stereo unspecified), for which the activation is 1.07% (inactive).

Regarding `CCc1ccc(-c2cc3c(=O)n(CC(=O)NCCCN4CCN(Cc5ccccc5)CC4)nc(C)n3n2)cc1`, the activation was 0.73% (inactive).

In the case of `Cc1cc(NC(=O)CSc2nc3c(cc2C#N)CCCCC3)no1`, the activation was -4.15% (inactive).

Turning to `COc1ccc(C(=O)CN2C(=O)NC(C)(c3ccc(C)cc3)C2=O)cc1OC` (stereo unspecified), the activation is 16.2% (active).

As to `COc1ccc(C(=O)NNC(=S)NC(=O)c2ccccc2)cc1`, the activation was 34.3% (active).

As to `Cc1sc(NC(=O)C2=COCCO2)c(C#N)c1C`, the activation is -6.11% (inactive).

`O=C(CNc1cccc(S(=O)(=O)N2CCCCC2)c1)Nc1ccccc1F`: the activation was 2.04% (inactive).

On to `Cc1ccc(/C=C/C(=O)OCC(=O)NCc2ccc(Cl)cc2)o1`, for which the activation is -3.98% (inactive).

For `Cc1ccc2nc(/C(C#N)=C\c3ccc(OC(=O)c4cccs4)cc3)[nH]c2c1`, the activation was 21.8% (active).

As for `CCOC(=O)C1CCCN(Cc2nc(N)nc(Nc3ccc(C)cc3)n2)C1` (stereo unspecified), the activation was 28.3% (active).

As for `COCCCNc1nc2c(-c3cccc(C)c3)nnn2c2ccc(Cl)cc12`, the activation was -3.36% (inactive).

On to `Cc1ccc(NS(=O)(=O)c2cc3c(cc2C)NC(=O)CO3)cc1`, for which the activation was 1.51% (inactive).

Turning to `COc1ccc(C(C#N)=C2C=CC(=NO)c3ccccc32)cc1`, the activation was -8% (inactive).

In the case of `COC(=O)c1ccc(CN2CCCC(C(=O)Nc3cccc(-n4cnnn4)c3)C2)cc1` (stereo unspecified), the activation was 37.4% (active).

As to `CN(C(=O)CN1C(=O)NC(C)(CCc2ccccc2)C1=O)c1ccccc1` (stereo unspecified), the activation was -0.73% (inactive).

As to `COc1ccccc1N1CCN(C(=O)c2cn(-c3ccccc3)nc2-c2cccnc2)CC1`, the activation was 0.62% (inactive).

As for `COc1ccc(C(=O)/C=C/Nc2ccccn2)cc1`, the activation was 55% (active).

Take `NNC(=O)COc1ccc(C2SCCS2)cc1`: the activation was -1.63% (inactive).

With `Cc1onc(-c2ccccc2)c1C(=O)N1CCN(S(=O)(=O)c2ccccc2C(F)(F)F)CC1`, the activation was -3.88% (inactive).

With `Cc1ccc(O)c(NC(=S)NC(=O)COc2ccc(Br)cc2)c1`, the activation is 33.4% (active).

For `Cc1ccc(-n2nc(C)c(/C=N/NC(=O)c3cccs3)c2Cl)cc1`, the activation is 16.7% (active).

With `N#C/C(=C\c1ccc(N2CCOCC2)o1)C(=O)N1CCOCC1`, the activation is 2.53% (inactive).

Take `COc1ccc(C(c2nnnn2C2CCCC2)N2CCN(C/C=C/c3ccccc3)CC2)cc1` (stereo unspecified): the activation was -7.67% (inactive).

`O=C(/C=C(O)/C=C/c1ccc(O)cc1)/C=C/c1ccc(O)cc1`: the activation is 30% (active).

For the compound `c1ccc(CCC2=NCCn3cccc32)cc1`, the activation is -1.99% (inactive) and -6.48% (inactive).

Regarding `COc1cccc(C=CC(=O)C=CC=Cc2ccccc2)c1`, the activation is -0.1% (inactive).

`COc1ccc(OC)c(NC(=O)CN(Cc2ccc(Cl)cc2)S(C)(=O)=O)c1`: the activation is -5.87% (inactive).

Regarding `CN(CCO)C(=O)c1nc[nH]c1C(=O)N(C)Cc1ccccc1`, the activation was -4.9% (inactive).

As for `COC(=O)c1cc(C(=O)NC(C)C2CC3CCC2C3)cc([N+](=O)[O-])c1` (stereo unspecified), the activation was -7.37% (inactive).

With `CCOc1ccc(Cn2nnc(C(=O)NCc3ccccc3)c2N)cc1`, the activation was 41% (active).

Turning to `CC(C)(C)NC(=O)NC(=O)CN1CCC(Cc2ccccc2)CC1`, the activation is -13.3% (inactive).

With `Nc1ncnc2c1ncn2[C@@H]1O[C@H](C(=O)NS(=O)(=O)c2c(Cl)nc3sccn23)[C@@H](O)[C@H]1O`, the activation was -1% (inactive).

Consider `COc1ccc(-n2c(-c3ccc(Cl)cc3)n[nH]c2=S)c(OC)c1`, for which the activation is -4.14% (inactive).

Take `CCN(CC)c1ccc2oc(=O)c(C)nc2c1`: the activation was 49% (active).

Regarding `CCN(CC)C(=O)C1=C(C)N(Cc2ccc(OC)cc2)C(=O)C(CC(=O)NCCCCc2ccccc2)C1` (stereo unspecified), the activation is 23.1% (active).

On to `Cc1cc(O)ccc1-c1cc(C(=O)NCc2cc(C(F)(F)F)cc(C(F)(F)F)c2)[nH]n1`, for which the activation was 16.9% (active).

On to `COc1cccc(NC(=O)N(C)C[C@@H]2Oc3ncc(Br)cc3C(=O)N([C@@H](C)CO)C[C@H]2C)c1`, for which the activation is -2.37% (inactive).

For the compound `O=C1CCN(CCc2ccccc2)CCN1CCOc1ccccc1`, the activation is -5.27% (inactive).

Consider `Cc1ccc(O)c(-c2cc(C(=O)NCc3ccccc3)[nH]n2)c1`, for which the activation is -5.25% (inactive).

`Cc1ccc(Cn2c(C)c3cnn(CC(=O)NCc4ccccn4)c(=O)c3c2C)cc1`: the activation was 8.5% (inactive).

Regarding `COc1ccc(C2(C)NC(=O)N(CC(=O)c3ccc4c(c3)OCO4)C2=O)cc1` (stereo unspecified), the activation is 10.2% (inactive).

Regarding `COc1ccc(C(CCNCc2ccccc2F)c2ccc(F)cc2)cc1` (stereo unspecified), the activation was -4.82% (inactive).

On to `CCc1nc2c(OCCC3CCCCC3)cccn2c1N(C)C(=O)c1ccco1`, for which the activation was -9.74% (inactive).

Turning to `O=C(COc1ccc(Cl)cc1)Nc1ccccc1CO`, the activation is -3.25% (inactive).

As for `CCN(CC)c1ccc(C2C3CCCCC3(O)CCN2CC(=O)Nc2ccccc2)cc1` (stereo unspecified), the activation was -4.34% (inactive).

On to `CN(CCc1ccccc1)C(=O)c1cccc(NC(=O)Cc2cccc(NC(=O)C3CCCN(C(=O)CCc4ccccc4)C3)c2)c1` (stereo unspecified), for which the activation was -7.79% (inactive).

On to `CC1CC(C)(C)CC2(C1)NC(=O)N(CC(=O)Nc1nccs1)C2=O` (stereo unspecified), for which the activation was -1.16% (inactive).

With `COc1ccc(CNC(=O)c2nnn(CC(=O)Nc3cc(C)cc(C)c3)c2N)cc1`, the activation is -1.24% (inactive).

Consider `CCCNC(=O)CCn1nc(-c2ccccc2)c2ccccc2c1=O`, for which the activation was -3.19% (inactive).

`CSc1nc2nc(-c3cccc(C(F)(F)F)c3)ccn2n1`: the activation was -3% (inactive).

For `CCc1nc2ccc(C(=O)Nc3ccc(OC)c(OC)c3)cn2c1N(C)C(=O)c1cccc(OC)c1`, the activation was -2.95% (inactive).

Consider `COC(=O)c1ccc(CNC(=O)C2CCC(=O)N(Cc3cccc(F)c3)C2)cc1` (stereo unspecified), for which the activation was -0.82% (inactive).

On to `O=C(OCCN=C1NS(=O)(=O)c2ccccc21)c1cccc([N+](=O)[O-])c1`, for which the activation was -1.9% (inactive).

Turning to `Cc1ccc(S(=O)(=O)N(Cc2ccc(Cl)cc2)c2ccccc2C(=O)NCc2cccnc2)cc1`, the activation is -7.63% (inactive).

Turning to `CC(C)(C)OC(=O)NC(Cc1ccccc1)C(=O)NC(CSC1CCCCO1)C(=O)NN` (stereo unspecified), the activation was -3.12% (inactive).

Take `CC(C)Cn1c(CCC(=O)O)ccc1-c1cccs1`: the activation is -4.32% (inactive).

For the compound `CCOCCCN1C(=O)C2C(C(=O)Nc3ccc(OCC)cc3)C3C=CC2(O3)C1C(=O)NC1CCCCC1` (stereo unspecified), the activation is -6.34% (inactive).

As to `CC(C)CC(=O)NC(=S)NCc1ccccc1`, the activation is -7.45% (inactive).

Take `C[C@]12CCC(=O)C=C1C=CC1C2CC[C@@]2(C)C1CC[C@@]21CCC(=O)O1` (stereo partly specified): the activation is -6.36% (inactive).

As for `Nc1ncnc2c1ncn2[C@@H]1O[C@H](CNC(=O)[C@H](N)Cc2cccnc2)[C@@H](O)[C@H]1O`, the activation is -1.79% (inactive).

As for `CCC(=O)c1ccc(OCC(=O)OCC(=O)N2CCc3ccccc3C2)cc1`, the activation is -1.8% (inactive).

On to `O=C(COC(=O)/C=C/c1cn(-c2ccccc2)nc1-c1cccnc1)Nc1ccc(Cl)cc1Cl`, for which the activation was -5.6% (inactive).

Turning to `CCCc1nc2c(c(=O)c3ccccc3n2C)c(=O)n1C1CCCCCC1`, the activation is 55.4% (active).

In the case of `O=C(COc1ccc(Cl)cc1)NC(=S)Nc1ccccc1N1CCOCC1`, the activation was 0.8% (inactive).

Regarding `CC(C)(C)NS(=O)(=O)NC(=O)C1=C(N2CCCC2)COC1=O`, the activation is -5.28% (inactive).

As for `O=C(CCCN=C1NS(=O)(=O)c2ccccc21)OCC(=O)c1ccc(F)c(F)c1`, the activation is 27% (active).

Take `CCn1c(COc2c(C)cccc2C)nnc1SCc1nc2ccccc2c(=O)[nH]1`: the activation was -4.55% (inactive).

In the case of `CCOC1=C2[C@@H](CN(S(=O)(=O)c3ccc(C)cc3)[C@H]2c2ccccc2F)[C@H]2C(=O)N(Cc3ccccc3)C(=O)[C@H]2C1`, the activation was -5.09% (inactive).

As for `Cc1cccc(NC(=S)NCCc2ccc(Cl)cc2)c1C`, the activation was -5.48% (inactive).

Consider `CCOC(=O)N(Cc1ccccc1)C1CC1`, for which the activation is -2.66% (inactive).
